Measured values published in paper PMC5540273 (PLoS ONE, 2017).

Assays:
Details in all cases: concentration: 1 μM, replicates: in singlicate; n = 1
[1] = tested on: FGFR1
[2] = tested on: FGFR2
[3] = tested on: FGFR3
[4] = tested on: FGFR4
[5] = tested on: FGR
[6] = tested on: FLT1
[7] = tested on: FLT3-autoinhibited
[8] = tested on: FLT3
[9] = tested on: FLT4
[10] = tested on: FRK
[11] = tested on: FYN
[12] = tested on: GAK
[13] = tested on: T1, GCN2(Kin.Dom.2,S808G)
T1 construct: gene EIF2AK4

[14] = tested on: GRK1
[15] = tested on: T2, GRK2
T2 construct: gene ADRBK1

[16] = tested on: T3, GRK3
T3 construct: gene ADRBK2

[17] = tested on: GRK4
[18] = tested on: GRK7
[19] = tested on: GSK3A
[20] = tested on: GSK3B
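Also: KINOMEscan kinase panel screen.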

| Structure (SMILES) | %Inh [1] [%] | %Inh [2] [%] | %Inh [3] [%] | %Inh [4] [%] | %Inh [5] [%] | %Inh [6] [%] | %Inh [7] [%] | %Inh [8] [%] | %Inh [9] [%] | %Inh [10] [%] | %Inh [11] [%] | %Inh [12] [%] | %Inh [13] [%] | %Inh [14] [%] | %Inh [15] [%] | %Inh [16] [%] | %Inh [17] [%] | %Inh [18] [%] | %Inh [19] [%] | %Inh [20] [%] |
| --- | --- | --- | --- | --- | --- | --- | --- | --- | --- | --- | --- | --- | --- | --- | --- | --- | --- | --- | --- | --- |
| Nc1ncc(-c2ccc3nccc(-c4ccncc4)c3c2)cc1S(=O)(=O)N1CCOCC1 [GSK1627798] | 0 | 0 | 6 | 0 | 24 | 22 | 0 | 0 | 0 | 8 | 14 | 6 | 3 | 1 | 0 | 17 | 1 | 0 | 1 | 3 |
| COc1ccc(Nc2nccc(NCCNC(=O)c3cc4ccccc4s3)n2)cc1 [GSK1379896] | 0 | 0 | 5 | 9 | 1 | 19 | 0 | 0 | 10 | 0 | 33 | 42 | 3 | 6 | 3 | 0 | 0 | 0 | 7 | 13 |
| COC(=O)Nc1nc2cc(Oc3ccc(NC(=O)Nc4cc(C(F)(F)F)ccc4F)cn3)ccc2[nH]1.Cl.Cl [GW681170] | 7 | 0 | 4 | 3 | 15 | 94.1 | 40 | 99.1 | 79 | 55 | 41 | 5 | 0 | 0 | 0 | 0 | 0 | 0 | 0 | 8 |
| Cc1cccc(NC(=O)Nc2ccc(Oc3ncnc4ccn(C)c34)cc2)c1 | 0 | 0 | 0 | 0 | 0 | 99.3 | 64 | 100 | 73 | 10 | 0 | 0 | 0 | 4 | 0 | 0 | 0 | 0 | 0 | 0 |
